Screens from PubChem.
MITF TRPM1 HTS: increases MITF-driven TRPM1 promoter luciferase signal; SK-MEL-5 TRPM1-promoter luciferase, 24 h; % of positive control, neutral wells = 0; activation, % at 12.5 µM; hit rate 0.75% among 300,000;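 active = mean activation of at least 80% with every replicate also reaching 80%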;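 also: 0% = neutral control wells and 100% = parthenolide positive control wells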
SMARCA2 act: increases SMARCA2 function in MMTV reporter cells | activation, % at 9.1 µM | hit rate 1% among 370,000 | AID 652017 | MG213 cells, MMTV-luciferase reporter, dexamethasone, overnight; in the data active = activation above about 7.8%;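 also: 0% = vehicle wells and 100% = reference activator wells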
HSF-1 act: increases HSF-1 driven luciferase reporter signal; NIH3T3-HGL HSF-1 luciferase reporter, MG132, 8 h; 100% = twice DMSO control signal; AID 504408; activation, % at 9 µM; hit rate 1.7% among 300,000;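 active = mean replicate activation of at least 50% with a set share of replicates each reaching 50%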;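 also: 0% = median of the neutral control wells and 100% = twice that signal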
HSF1 inhib: HSF1 inhibition | NIH3T3-HGL HSE-luciferase, MG132-induced, luminescence 8 h; stronger effect = lower value | activity change, negative = inhibition, % at 7.5 µM (by protocol) | hit rate 0.77% among 300,000 | AID 2098;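 active = more than half of replicate wells show activity change below -50%, luminescence cut by over half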;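 also: luciferase reports HSF-1 transcriptional activity via heat shock element; 0% = median of DMSO wells and -100% = zero luminescence signal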
Wnt bcat act: activates Wnt/beta-catenin signaling in a reporter cell assay; activator, plate reader; activation, % at 9.35 µM; hit rate 1.2% among 300,000; AID 743398; in the data active = activation above about 30%, passing the limit was not always enough;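 also: 0% = neutral control wells and 100% = positive control wells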
esBAF inh: SWI/SNF esBAF complex inhibition; mouse ES cells, Bmi1-luciferase knock-in reporter, 24 h; 100% = twice the neutral-well signal; reporter increase, % at 12.5 µM; hit rate 2% among 350,000; AID 602393; in the data active = activation above about 40%;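 also: 0% = median of the plate's neutral control wells and 100% = double that signal; a rise in the Bmi1 reporter signal indicates esBAF inhibition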
* = called active by the depositor; ? = inconclusive; . = no result given. Rows were chosen to be rich in hits. Some 4.3% of all compounds tested hit in one or more screens of this group.

SMILES	MITF TRPM1 HTS	SMARCA2 act	HSF-1 act	HSF1 inhib	Wnt bcat act	esBAF inh
NC(=O)c1ccc(NC(=O)C#Cc2ccccc2)cc1	-9	2	61*	51	41*	32
Cn1nnnc1Sc1ncnc2scc(-c3ccc(F)cc3)c12	-85	-3	62*	41	.	-7
O=S(=O)(/C(=C/c1ccc(C(F)(F)F)cc1)c1nc2ccccc2[nH]1)c1ccccc1	-90	-12	180*	139	-30	.
CCNC(=O)C[C@@H]1CC[C@@H]2[C@@H](COc3ccc(NC(=O)Nc4cccc(C)c4)cc3C(=O)N2C)O1	.	.	.	.	.	-3
O=C(Cc1ccncc1)NCC[C@H]1CC[C@H](NC(=O)C2CCC2)[C@H](CO)O1	.	.	.	.	.	0
C[C@H]1CCCCO[C@H](CN(C)C)[C@@H](C)CN([C@@H](C)CO)C(=O)c2cc(N(C)C)ccc2O1	.	.	.	.	.	4
COc1ccc2cc3c(N)c(C(=O)NCc4ccco4)sc3nc2c1	65	5	47	39	.	72*
CCOC(=O)c1cnc2cc(-c3ccc(C)cc3)nn2c1-c1ccccc1	1	0	-4	-3	.	.
N#Cc1c(NC(=O)c2ccc(Cn3cc(Br)cn3)o2)sc2c1CCCCC2	23	2	13	9	.	44*
CC(C)CC#Cc1cnc2c(c1)C(=O)N([C@@H](C)CO)C[C@@H](C)[C@@H](CN(C)C(=O)Cc1ccncc1)O2	.	.	.	.	.	1
CO[C@@H]1CN(C)C(=O)c2ccc(NC(C)=O)cc2OC[C@H](C)N(S(=O)(=O)c2cn(C)cn2)C[C@H]1C	.	.	.	.	.	-1
CCCNC(=O)N(C)C[C@@H]1Oc2ncc(C3=CCCCC3)cc2C(=O)N([C@@H](C)CO)C[C@H]1C	.	.	.	.	.	2
COc1ccc(C(=O)OCCN=C2NS(=O)(=O)c3ccccc32)cc1OC	6	-3	52*	25	.	-4
CCCc1nnc(NC(=O)Nc2ccccc2OC)s1	71	3	38	18	.	.
CCc1nc2oc3cc(OC)ccc3c(=O)c2c(=O)n1-c1ccccc1	43	1	.	.	13	45*
COc1ccc(C(=O)O/N=C(\N)c2ccc(Cl)cc2)cc1	89*	4	-5	5	37*	?
CC(C)(C)c1csc(NC(=O)Cc2ccc(S(=O)(=O)N3CCOCC3)s2)n1	-6	-3	-1	5	-4	43*
Cc1cc(C(=O)CSc2ncccn2)c(C)n1-c1cccc(F)c1	34	2	13	12	82*	.
CN(C)CCCNC(=O)C[C@H]1CC[C@@H]2[C@H](COC[C@H](O)CN2Cc2cccc(F)c2)O1	.	.	.	.	.	5
CCCCN(C(=O)COc1ccc(C)cc1OC)c1c(N)n(CCC)c(=O)[nH]c1=O	-29	-3	-77	-69*	1	.
Cc1cc(S(=O)(=O)N2CCN=C2c2ccccc2)c(C)cc1Cl	12	-2	-72	-63*	0	.
O=C(NC(=S)Nc1ccccc1C(F)(F)F)c1ccccc1F	10	-1	76*	31	2	35
Cc1ccc(C(=O)C2Oc3ccccc3C3CC(c4ccc(C)cc4)=NN23)cc1 (stereo not given)	-13	3	-15	10	-1	.
C[C@H]1CN([C@@H](C)CO)C(=O)c2cccc(NS(=O)(=O)c3cn(C)cn3)c2O[C@H]1CN(C)C	.	.	.	.	.	3
Cc1ccc(-c2cn3cccnc3n2)cc1	84*	4	19	9	?	36
SMILES	MITF TRPM1 HTS	SMARCA2 act	HSF-1 act	HSF1 inhib	Wnt bcat act	esBAF inh
O=C(NNc1nc2cc3c(cc2s1)OCO3)c1ccccc1	12	0	-8	-5	5	31
C[C@@H]1CN([C@H](C)CO)C(=O)c2cc(C#C[C@@H](C)O)cnc2O[C@H]1CN(C)C(=O)Cc1ccccn1	.	.	.	.	.	-4
O=C(Nc1ccc2oc(-c3ccc(Cl)c(Cl)c3)nc2c1)c1ncn[nH]1	55	0	11	-6	42*	52*
CCCSc1nnc(NC(=O)Nc2ccccc2OC)s1	.	4	9	15	30	47*
CC1CC1C(=O)OCc1cc(=O)n2cc(Br)ccc2n1 (stereo not given)	80	3	21	13	41*	47*
COc1ccc(OC)c(/C=N/N(C)c2ccccc2)c1	96*	0	29	13	.	73*
O=C(COc1ccc(F)cc1Br)NCc1ccccn1	.	2	4	17	.	?
Fc1ccc(NC(=S)Nc2cccc3ccccc23)cc1	5	7	-45	-37	6	29
CCCS(=O)(=O)N1CCCC(C(=O)NCCCN(CC)c2cccc(C)c2)C1 (stereo not given)	-4	0	56*	27	.	3
C[C@@H]1CN([C@@H](C)CO)C(=O)c2cccc(NC(=O)Nc3ccc(C(F)(F)F)cc3)c2O[C@H]1CN(C)Cc1ccccc1	.	.	.	.	.	1
Cc1cc(C(=O)CSc2ccc(F)cc2)cc(C)c1OC(=S)N(C)C	-12	-7	-65	-62*	-7	-23
Cc1nc2ccc(NC(=O)Cc3cccc(F)c3)cc2s1	-4	2	19	9	0	.
O=C(C[C@@H]1CC[C@@H](NC(=O)Nc2cc(F)ccc2F)[C@H](CO)O1)NCc1ccccn1	.	.	.	.	.	-2
O=S(=O)(NCc1ccc(C(F)(F)F)cc1)c1ccc(-n2cnnn2)cc1	0	-2	-93	-90*	-2	-1
COc1ccc(N2CCN(C(=O)C3Cc4ccccc4CN3C(=O)c3ccccc3)CC2)cc1 (stereo not given)	47	-1	2	-5	16	72*
CSc1nc2sc3c(c2c(=O)[nH]1)CCC(C)C3 (stereo not given)	33	1	18	-1	.	62*
CN1[C@@H]2c3ccc(-c4ccccc4)c(=O)n3C[C@@H]2[C@@H](CO)[C@@H]1C(=O)N1CCc2ccccc2C1	.	.	.	.	.	0
Cc1ccc(S(=O)(=O)N[C@@H]2CC[C@H](CCn3cc(-c4ccccc4F)nn3)O[C@@H]2CO)cc1	.	.	.	.	.	9
COc1ccc(NC(=O)Nc2ccccn2)cc1OC	42	3	3	8	16	23
CCCNC(=O)N1C[C@H](C)[C@@H](OC)CN(C)C(=O)c2cc(NC(=O)C3CCC3)ccc2OC[C@H]1C	.	.	.	.	.	-3
Cc1c2cnn(CC(=O)O)c(=O)c2c(C)n1Cc1ccccc1	.	-1	-19	-5	-5	-1
CC(=O)c1ccc2c(c1)Nc1ccccc1S2	-1	1	-3	-1	.	.
Cc1nn(-c2ccccc2)c(Cl)c1C1C(C#N)=C(N)OC2=C1C(=O)CC(C)(C)C2 (stereo not given)	-21	-1	13	-1	-2	-4
